Experimental data published in the supplement of paper PMC11417369.
± gives the standard deviation of the averaged measurements. The full ranking holds about 25,000 sequences; the median of “ln(normalized median fluorescence intensity)” is about 8.6, and the highest 2% start at about 10. The sample holds the highest values, similar sequences and a random draw of the others, so the mix is not that of the screen.

The sequences below were run on PfAP2-EXP AP2 domain (GST-tagged) (assay: gcPBM binding intensity (ln(normalized median fluorescence intensity)); higher = stronger DNA binding).
How it was run: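 Binding intensity is defined as the maximum Masliner-normalised natural-log median intensity across replicate spots for either probe orientation. It was measured on an Agilent 4 × 180k array of primer-extended double-stranded 36-bp intergenic genomic probes and negative controls, to which GST-tagged P. falciparum DNA-binding domains made in E. coli were applied for 1 h in 1× PBS with 1% milk, 0.2 mg/ml BSA, 0.5% salmon testes DNA and 0.03% Triton X-100. Detection was by Alexa488 anti-GST antibody and scanning at 488 nm.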

Sequence	gcPBM binding intensity (ln)
AAAAAAAAAAAAAAAACACACATATATATATATATA [CACACA_site2436]	10.4 ± 0.11
CATATTTTTTCTTAAACACACACATATATATATATA [CACACA_site8920]	10.1 ± 0.41
ATATATATATATATATGTACATAATGCATATAATAT [XGTACX_site6142]	10.2 ± 0.56
TTTTTTTTTCGCTTTTGTACACATTTTATAGAACAG [XGTACX_site2416]	8.87 ± 0.46
ATATATATATATATATGTACATATTGTATCTTATAC [XGTACX_site5466]	10.2 ± 0.4
TTCAAAATAAAAAATTCACACACATATATATATATA [CACACA_site8653]	10 ± 0.45
TAAGTTCCCTTTGAATGTACATATAATGAAAAGAAA [XGTACX_site826]	8.76 ± 0.37
ATATATATATGTTACTGTACTAATTTATATGTTAAT [XGTACX_site3341]	9.665 ± 0.064
ATTTATATTAAAAGTGTGCACTTTTTTTTTTTTTTT	8.67 ± 0.042
AAAAAATTAAAAATCACACATAAATATATATAAAAA [CACACA_site4192]	8.45 ± 0.4
AAAAAAAATTAAAATAAAATATAAATATAAAATATA [GTGCAC_negctrl_site714]	8.23 ± 0.24
GTATTTTTTTTAATATGTACATATAAAATATTTTAT [XGTACX_site8329]	8.96 ± 0.31
ATCTATGAAAAAGGTACATGCAATAAAGAAACATAT [TGCATGCA_site805]	9.54 ± 0.45
ACTTTACAATATATATGTACATATTAATAAACATAT [XGTACX_site3689]	8.74 ± 0.42
AAATTATAATTAGGAACACACATATATATATATATA [CACACA_site3098]	10.1 ± 0.33
AAAACTATATTAATGTGTACACATCAAAATATTAAT [XGTACX_site6767]	8.65 ± 0.13
AATATATAGAGAGATATGCACACTGTATGAATGCAC [CACACA_site2677]	8.58 ± 0.014
CCACTATATAAAATCACACATTTATATTATACATAT [CACACA_site4570]	8.43 ± 0.4
GGATACGCTTTTGTACCACTCCCCCTTTTGGGAATA [CACACA_negctrl_site1363]	8.88 ± 0.33
CATACACATATATATTGTACACATATATGTATGTAT [XGTACX_site4030]	8.45 ± 0.28
AAAAAACAAAAACACACACACACATATATATATATA [CACACA_site3654]	9.94 ± 0.36
AGTTTCCATATGAGGTGTACATATATAATTTATTAT [XGTACX_site2369]	8.72 ± 0.4
TTTTTTTTTTTTTTATGTACGAAAGAAAAGCACATA [XGTACX_site8261]	8.57 ± 0.27

Sequence	gcPBM binding intensity (ln)
TGAAGGATATATTCCGTGCACATATAAATATATACA	8.735 ± 0.007
CATATACATTGTATATGTACATATATATATATATAT [XGTACX_site3772]	10.1 ± 0.36
AACGCACATATATTTATGTATATATATATATATATA [GTGCAC_negctrl_site478]	10.2 ± 0.31
AAAAAAAAAAAAAAGAGTACATTTATTTATATATCT [XGTACX_site2381]	8.23 ± 0.19
TTTGTCATTTTATTATGTACTCAGCATATAGGGGGG [XGTACX_site505]	10.7 ± 0.13
TTTATGTGTATTAAGTGTACACATATAGTGTATTTT [XGTACX_site999]	8.42 ± 0.31
ATATATATATATATATGTACATATATTTATTTATTG [XGTACX_site6267]	10.2 ± 0.3
TTTATTATCTTATTCACACACATATATAAATATGTA [CACACA_site7369]	8.58 ± 0.4
GTTTGGTGGTGTTTTGGTACGTACGGGGGGGTATGT [XGTACX_site1983]	10.6 ± 0.19
ATATATATATATATATGTACATATTATTCTCATTGT [XGTACX_site6259]	9.88 ± 0.28
AAAGATACTTTCCTCAAACACACAAAACTATACAAC [CACACA_site1475]	8.79 ± 0.45
TATATATATATATACACACACACACCGATATATATA [CACACA_site8813]	10.3 ± 0.41
ATATATATATATATATGTACATATGTTTGTTTCCGC [XGTACX_site5167]	10.3 ± 0.21
CAACAAAAGTTATTTACACACAAAAGGCAAGGAAAT [CACACA_site7013]	8.94 ± 0.47
TAAAAATATTTTCATTGTACATATATATAAATATAT [XGTACX_site1123]	8.4 ± 0.33
AAGAACAGAACGTACACACACATATATATATATATA [CACACA_site3457]	10.2 ± 0.23
TTGTTAATGGTACGAACACACATATAAAGATGCATA [CACACA_site2044]	8.64 ± 0.54
TTTTTTTTTTTTTTTTTTTTCATTCAATTATATTTA [CACACA_negctrl_site712]	8.04 ± 0.33
AGGATATATAAGTATACACACATATTTATATTTATA [CACACA_site6239]	8.23 ± 0.42
TTTCCTAGCACATGCACACAAAAAAAAAAAAAAAAA [CACACA_site1404]	8.35 ± 0.35
TTGTTGATTGTTATTTATCATTAGATGTAAAATATG [CACACA_negctrl_site927]	8.39 ± 0.3
TGTATAAGGTTTTTACGTTTTGAAGGATGTATTGTT [CACACA_negctrl_site1245]	8.59 ± 0.6
ATATATATATATATATGTACATACATATTGTTTGGT [XGTACX_site2284]	10.3 ± 0.76

Sequence	gcPBM binding intensity (ln)
ATTTGTATATAATATATATAATTTTTTTTTTTTGTT [XGTACX_negctrl_site425]	8.2 ± 0.31
ATAGAAATAAAATAAAATAAAAAAAAAATAATGAAA [CACACA_negctrl_site1565]	8.64 ± 0.43
ATATTTTAATTATAAAGTACATAAAAATATATAAAC [XGTACX_site6705]	8.58 ± 0.3
GGTATACACAAGTATACACACATATATATATATATA [CACACA_site9063]	10.2 ± 0.22
TTTTTTTTTTCTCCTGCATGCAGCATTTATATATTA [TGCATGCA_site390]	10.3 ± 0.13
GAAGATTTATCTTGCACACGCAAAAAAAAAAAAAAA [CACACA_site154]	8.4 ± 0.27
ATATTGAAATGTTAATAGAAATATATGGTTAAATTG [XGTACX_negctrl_site212]	8.34 ± 0.34
AACTTACTTGGACATACACACATATATATATATATA [CACACA_site2978]	10.2 ± 0.44
TGAACTCACGAGCACACACACACATATATATATATA [CACACA_site8248]	10.2 ± 0.34
AGGTGCAAAAATAAAACATGCAAAAATAAAAATGAA [TGCATGCA_site502]	9.15 ± 0.44
ATCTTTCAATAATTCACACATATATATATATATATA [CACACA_site4598]	10.2 ± 0.28
ACAAATACAAAAAAAGGTACACACATAATATATTTA [XGTACX_site5515]	8.72 ± 0.51
ATATTCATATATACTTCACACACATTTTATCATTCA [CACACA_site8784]	8.71 ± 0.39
AAACATATAAACATATGTACATATAAACATATATAC [XGTACX_site5026]	8.64 ± 0.33
ATTTATTTATTTATATGTACATATATATATATATAT [XGTACX_site339]	10.1 ± 0.3
ATATATTTTATATGTGTGCACTATATATATATATAT	10.3 ± 0.18
TATATATAAATATTCAGTACATAGTGCTATTAAGTG [XGTACX_site1979]	8.605 ± 0.064
AATATTTATTTTATATGTACATAATTTATTTTTAAT [XGTACX_site776]	8.63 ± 0.32
TATATATTAGAAGATAGTACATATATATTTATTAAT [XGTACX_site1011]	8.53 ± 0.24
TTTTTTTTTTTTTAAACATGCAAAATATATAATTTT [TGCATGCA_site633]	8.46 ± 0.36
TTAATCCTTTTTAAAAGTACACATATATATATATAT [XGTACX_site962]	10.2 ± 0.38
CCTAATTTTATTAGGGTGCATTTTTAGTTAAATATA	8.48 ± 0.27
ATATTTATGACCGTACGTACCTAACAATACAATCAA [XGTACX_site4511]	8.67 ± 0.099

Sequence	gcPBM binding intensity (ln)
TGATGAAAATTTTTCTGTACAAAAAGTATGAAGGTA [XGTACX_site8901]	8.88 ± 0.38
AAAATAATGTATATATGTACATATAAATATATATAT [XGTACX_site8081]	9.32
AAAAAAAAAAAACACACACACACACCCATACATACA [CACACA_site707]	8.65 ± 0.56
AATATTTTATTTTGGGTGCAAAAGAATATTATTTCA	8.34 ± 0.071
GAAAAAAAAAAAAATACACACAAATTGGTATATAAT [CACACA_site4369]	8.41 ± 0.39
ATATATATATATAGTGCACACATATAAAATATATAT [CACACA_site8884]	10.29 ± 0.021
CATATATAAAAAAACACACACATATATATATATATA [CACACA_site1195]	10.2 ± 0.61
CTTGAAAGATTTTATTGTACTCATAAGATACATTTC [XGTACX_site3178]	8.31 ± 0.36
CCTTACTTCTTATAAAGTACCCAATGATATACATTA [XGTACX_site1554]	8.41 ± 0.31
ATTATGTTAATAATATGTACATATATCTACATATAT [XGTACX_site7978]	8.37 ± 0.33
TATATATAGAAACACACACACATATATATATATATT [CACACA_site4115]	8.7 ± 0.37
TATACATATATTATATGTACATATATATATAATATA [XGTACX_site2942]	8.29 ± 0.28
TTGTTTCCTTAATATTCACACACATATATATAATAT [CACACA_site8553]	8.89 ± 0.48
TAATTTTAAATATCTTCACACATTATATTTTTATAT [CACACA_site5411]	8.34 ± 0.42
CCCCCCCACGGACACACACACATACATACCACATAT [CACACA_site5303]	10.3 ± 0.19
CTTAAAAAAATATATTGTACATATATATATACAACT [XGTACX_site1281]	8.33 ± 0.3
TTAAAACCAAAACACAGTACATATATATATATATAT [XGTACX_site5668]	10.3 ± 0.23
TATAATAATATTATAGTGCATATTATTTATATATAA [GTGCAC_site9820]	8.22 ± 0.2
ATAATCTGACAAATGTGTACACATATATATATATAT [XGTACX_site2379]	10.3 ± 0.34
ATAATTAATGATGTATGTACGGAATTTATATATTTG [XGTACX_site5685]	8.4 ± 0.33
TATATTGCCCTTCACACACACACATATATATATATA [CACACA_site2492]	10.2 ± 0.28
